Compound activity as filed in PubChem BioAssay.
USP1 inh: blocks the human USP1/UAF1 deubiquitinase complex; O94782; Potency, µM (doses to about 57.1 µM), for inactives: at the top dose activity change, negative = inhibition, most hits filed as inhibitors; recombinant USP1/UAF1, Ub-Rhodamine cleavage fluorescence; 0.23% of 390,000 active; also: % is scaled to controls: 0 for no effect and ±100 for the full control effect; nearly all actives have a fitted effect of over 60% in size
Target sequence (O94782 whole entry, looked up): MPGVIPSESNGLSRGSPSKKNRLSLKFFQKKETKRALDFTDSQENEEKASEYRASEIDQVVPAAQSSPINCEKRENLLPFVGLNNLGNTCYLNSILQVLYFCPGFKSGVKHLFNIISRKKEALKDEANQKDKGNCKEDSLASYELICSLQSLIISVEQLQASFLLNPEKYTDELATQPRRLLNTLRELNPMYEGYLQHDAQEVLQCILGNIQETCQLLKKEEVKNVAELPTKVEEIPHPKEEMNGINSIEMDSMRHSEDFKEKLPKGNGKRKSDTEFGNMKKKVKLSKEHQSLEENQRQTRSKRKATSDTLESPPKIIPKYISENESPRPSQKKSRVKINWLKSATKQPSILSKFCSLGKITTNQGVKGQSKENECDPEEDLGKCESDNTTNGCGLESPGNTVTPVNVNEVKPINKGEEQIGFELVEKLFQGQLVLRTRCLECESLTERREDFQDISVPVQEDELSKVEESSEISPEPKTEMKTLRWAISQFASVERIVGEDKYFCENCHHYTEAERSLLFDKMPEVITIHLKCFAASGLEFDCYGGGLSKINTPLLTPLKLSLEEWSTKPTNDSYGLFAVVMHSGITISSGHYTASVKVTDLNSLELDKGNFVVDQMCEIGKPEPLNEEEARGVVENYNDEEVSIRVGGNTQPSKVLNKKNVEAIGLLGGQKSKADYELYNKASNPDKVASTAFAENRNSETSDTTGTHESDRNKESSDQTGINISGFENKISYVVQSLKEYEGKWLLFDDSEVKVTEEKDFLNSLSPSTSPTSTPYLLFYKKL
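USP1/UAF1 complex (1 nM) preincubated 15 min at room temperature with compound, then Ub-Rho substrate (150 nM final) added. Kinetic fluorescence at 480/540 nm over 6 reads at 60 s intervals; 50 mM HEPES pH 7.8, 0.5 mM EDTA, 0.1 mg/ml BSA, 1 mM TCEP, 0.01% Tween-20.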
EPAC2 agonist: activates human EPAC2 exchange factor; Q8WZA2; EPAC2 activation, biochemical qHTS; response scale: 100% = 6.5 mM cAMP response; Potency, µM (titrated, usually from 154 µM), for inactives: at the top dose activation, actives largely listed as activators; 0.079% of 360,000 active; AID 720711; also: nearly all actives have a fitted effect of over 50% in size
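Guanine nucleotide exchange by EPAC2 is measured as reduced fluorescence of BODIPY-GDP once it is released from 250 nM Rap1B. Plates are read kinetically for 30 min at room temperature; results are scaled to 6.5 mM cAMP.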
EPAC2 antag: blocks human EPAC2 exchange factor; Q8WZA2; EPAC2 GEF exchange of Rap1B-BODIPY-GDP, fluorescence; Potency, µM (top dose mostly 114 µM), without a hit: top-dose activity, negative = inhibition, usual class: inhibitors; 0.18% of 360,000 active; also: % is scaled to controls: 0 for no effect and ±100 for the full control effect; nearly all actives have a fitted effect of over 45% in size
EPAC1 antag: EPAC1 (human) antagonism | AID 720709 | EPAC1 GEF assay, Rap1b-BODIPY-GDP exchange fluorescence | O95398 | 0.14% of 360,000 active | Potency, µM (doses to about 115 µM), inactives show at the top dose activity change, negative = inhibition, hits mostly inhibitors;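 also: plate controls were vehicle for no effect and positive control for full effect; nearly all actives have a fitted effect of over 50% in size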
EPAC1 ag: EPAC1 (human) agonism. Potency, µM (doses to about 154 µM), for the others: at the top dose activation, hits mostly activators. AID 720707. 0.073% of 360,000 active. EPAC1 agonist qHTS, biochemical assay; response scale: 100% = response to 6.5 mM cAMP. O95398; also: nearly all actives have a fitted effect of over 60% in size
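Normalized to 6.5 mM cAMP, activity reflects EPAC1-catalysed release of BODIPY-GDP from Rap1B, followed kinetically over 30 min at 480 nm excitation, 540 nm emission. Reaction contained 100 nM EPAC1, 250 nM Rap1B-BODIPY-GDP, 50 uM GDP.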
The depositor's hits bear a star; u = inconclusive; x = no result given; [ ] = dose if it differs, or a comment. Compounds with a hit are over-represented: about 0.44% of the library has one in this group of screens. Calls follow the shape of the dose curve; as a rule, active = well fitted curve in the direction sought with a large enough effect; inconclusive = small, poorly fitted or top-dose-only effect, or another doubt; inactive = no such curve, though single readings can be large; an effect the other way counts as inactive or inconclusive. Potency is read from the fitted curve at half-maximal effect.

SMILES	USP1 inh	EPAC2 agonist	EPAC2 antag	EPAC1 antag	EPAC1 ag
Cc1ccccc1-n1c(O)c(/C=C/C=Nc2ccccc2)c(=O)[nH]c1=O	31.6µM*	u	88.5%	64.2%	89.1µM*
O=C1c2ccccc2-c2cc3ccccc3cc21	-24.7%	-1.6%	5.7%	1.7%	6.0%
CCOC(=O)[C@]12Cc3cc(Cl)ccc3[C@H]1N(C(C)C)C(=O)c1ccccc12	x	9.1%	16.8µM*	-4.7%	-7.2%
O=[N+]([O-])c1ccc(NCc2ccccc2)c2nonc12	22.4µM*	56.2µM*	36.4%	34.4%	56.2µM*
O=C(Nc1ccc(Oc2ccc(Cl)cc2)c(Cl)c1)c1cc(I)cc(I)c1O	u	4.2%	u	39.8µM*	-13.7%
CN1C(=O)C(=Cc2ccc(N3CCCCCC3)o2)C(=O)N(C)C1=S	25.1µM*	u	-0.6%	-5.2%	11.5%
CCc1nc2c(OCc3ccc(C(F)(F)F)cc3)cccn2c1N(C)C(=O)C(C)C	x	3.1%	u	-9.1%	-14.3%
Cc1ccc(N2C(=O)NC(=O)/C(=C\c3cccn3C(C)(C)C)C2=O)cc1	-17.0%	-15.6%	7.4%[57.1 µM]	-10.7%	-11.9%
O=C1NCCOC(=O)[C@@H](Cc2ccc(F)cc2)CC/C=C/C[C@@H]1CC(=O)N(CCO)Cc1ccccc1	u	-1.3%	-9.4%	10.7%	-6.2%
CCOC(=O)[C@]12Cc3cc(OC)ccc3[C@H]1N(Cc1ccccc1)C(=O)c1cc(OC)ccc12	x	6.0%	-28.9%	-12.9%	-7.9%
Cc1cccc(N=Cc2c(O)n(-c3ccccc3C)c(=O)[nH]c2=O)c1	-15.0%	-1.9%	2.1%	2.5%	-0.7%
O=C(O)C(NC(=O)c1ccccc1)=C(Cl)Cl	-5.1%	3.4%	2.5%	u	0.0%
N#Cc1cc(NC(=O)c2ccc(Cl)cc2)ccc1Sc1ccccc1	x	-14.3%	u	5.0%	-14.2%
COc1cccc2c1C(=O)c1c(O)c3c(c(O)c1C2=O)CC(O)(C(C)=NO)CC3OC1CC(N)C(O)C(C)O1 (stereo not given)	25.1µM*	11.0%	36.6%	10.4%	6.0%
CCCCN1C(=O)/C(=C\c2ccco2)C(=O)N(CCc2ccccc2)C1=O	-12.1%	6.6%	-1.3%	25.1µM*	-0.2%
COc1ccc(S(=O)(=O)N(C)C[C@H]2Oc3c(NC(=O)NC4CCCCC4)cccc3C(=O)N([C@H](C)CO)C[C@@H]2C)cc1	u	2.0%	-9.1%	-7.3%	-21.6%
CCOC(=O)[C@]12Cc3ccccc3[C@H]1N(Cc1ccccc1)C(=O)c1cc(OC)ccc12	x	7.6%	28.2µM*	-23.9%	4.0%
CC(=O)Nc1ccc(N(C(=O)Cn2nnc3ccccc32)C(C(=O)NC2CCCC2)c2ccc(O)c(O)c2)cc1 (stereo not given)	-22.7%	3.0%	-4.4%	u	6.3%
Cc1cc(C=C2C(=O)NC(=S)NC2=O)c(C)n1-c1ccc2c(c1)OCO2	-12.7%	-0.7%	-5.3%	56.2µM*	-5.8%
Cc1ccc([C@H]2C[C@H](n3cc(C4CC4)nn3)[C@@H](O)CN2Cc2cccs2)cc1	u	5.8%	-0.3%	-11.9%	-7.3%
COc1cc(/C=C/c2nc3ccccc3c(=O)n2-c2ccccc2O)ccc1O	u	1.8%	-25.6%	u	8.8%
COc1cc(/C=C/c2nc3ccccc3c(=O)n2-c2cccc(O)c2)ccc1O	-10.6%	-0.5%	-2.3%	50.1µM*	5.2%
CN(N=Cc1ccc([N+](=O)[O-])cc1)c1ccccn1	-3.0%	-189.7%	133.0%	4.8%	-12.7%
CC1CN(c2ccccc2)NC1=O (stereo not given)	u	-1.2%	14.9%	-2.8%	-3.2%
Clc1cc(Cl)c(-c2cc(Cl)c(Cl)cc2Cl)cc1Cl	-22.4%	8.7%	3.98µM*	-22.6%	1.2%
SMILES	USP1 inh	EPAC2 agonist	EPAC2 antag	EPAC1 antag	EPAC1 ag
O=C(C[C@@H]1CC[C@@H]2[C@H](COC[C@H](O)CN2Cc2cccc(C(F)(F)F)c2)O1)NCc1ccc(Cl)cc1	x	1.6%	u	-3.3%	-12.0%
CCn1c(SCC(=O)Nc2nncs2)nnc1-c1ccco1	-15.3%	2.1%	12.8%	35.0%	-2.3%
CNS(=O)(=O)c1ccc(N=Cc2c(O)n(-c3cccc(C)c3)c(=O)[nH]c2=O)cc1	-5.4%	26.0%	-4.5%	9.5%	11.8%
O=[N+]([O-])c1cc([As](=O)(O)c2ccc(O)c([N+](=O)[O-])c2)ccc1O	-12.3%	-0.6%	17.8µM*	9.9%	-4.2%
Cc1ccccc1N1C(=O)NC(=O)/C(=C\c2cc(Br)c(N3CCOCC3)o2)C1=O	u	10.6%	-17.2%	18.3%	8.6%
CCC(C)NC(=O)c1c(N)n(CCCOC)c2nc3ccccc3nc12 (stereo not given)	31.6µM*	11.4%	-6.9%[57.1 µM]	-4.3%	3.4%
Cn1ncnc2c(=O)n(C)c(=O)nc1-2	0.0316µM*	u	-29.5%	u	-7.4%
C[C@H](CO)N1C[C@H](C)[C@@H](CN(C)C(=O)NC2CCCCC2)Oc2c(cccc2N(C)C)C1=O	u	-7.4%	9.4%	6.5%	-21.1%
CCC(C)c1ccc(N2C(=O)NC(=O)/C(=C/c3cccn3CCOc3ccc(C)cc3)C2=O)cc1 (stereo not given)	1.3%	-30.6%	-2.2%	44.7µM*	-22.9%
Cc1cccc(N2C(=O)NC(=O)/C(=C\c3cc(C)n(-c4sc5c(c4C#N)CCCC5)c3C)C2=O)c1C	u	-2.7%	-22.3%	35.5µM*	11.7%
O=C1C=C(N2CC2)c2ccccc2C1=O	7.08µM*	15.0%	u	u	13.6%
COc1cc2c(cc1O)[C@@H]1Cc3ccc(OC)c(O)c3CN1CC2	14.1µM*	9.4%	8.0%	-29.9%	-6.6%
O=C1NC(=O)N(Cc2ccccc2)C(=O)/C1=C\c1ccco1	-14.9%	-2.5%	-2.9%	u	-15.2%
Cc1ccccc1N1C(=O)NC(=O)/C(=C/c2ccc(N3CCOCC3)o2)C1=O	25.1µM*	-9.2%	-20.1%	24.8%	18.5%
Cc1cccc(-n2c(O)c(/C=C/C=Nc3ccccc3)c(=O)[nH]c2=O)c1	u	-21.6%	9.1%	6.4%	100µM*
